Measured values as given in PubChem BioAssay (NCATS).
Active and inactive are the calls of the source. The call rests on the fitted dose curve; in most records, active means well fitted activation curve with a large enough effect; inconclusive means small, poorly fitted or top-dose-only effect; inactive means flat fitted curve, though single readings scatter.

Assay: Cellular Toxicity (caspase-3) HepG2 (AID 654);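 further: cells exposed to compound for 16 hours before reading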
Conditions: HepG2 caspase-3 activation, luminescence, 0% = DMSO only, 100% = tamoxifen; series mostly up to 92.2 µM
From the text: NIH Chemical Genomics Center [NCGC]
NIH Molecular Libraries Screening Centers Network [MLSCN]
National Institutes of Environmental Health Sciences [NIEHS]
National Toxicology Program [NTP]
We have developed a 1536-well cell-based assay for quantitative high throughput screening (qHTS) against a number of cell lines to determine in vitro caspase 3/7 of small molecules. This particular assay uses the HepG2 cell line which is derived from human hepatocellular carcinoma.
NCGC Assay Protocol Summary:
The Caspase-Glo 3/7 assay (Promega) is a homogeneous method to measure caspase-3 and caspase-7 activities in cultured cells. The quantitation of caspase 3/7 activity is based on the cleavage of a peptide-aminoluciferin substrate. After caspase cleaves the substrate the free aminoluciferin is liberated and serves as the substrate of luciferase, which generates the light. The luminescent signal is proportional to amount of caspase 3/7 activity present.
Using the Caspase-Glo 3/7 assay, the amount of caspase 3/7 activity was measured in the HepG2 cell line with complete culture medium following compound treatment for 16 hours. The assay was performed in opaque white 1536-well plates. In the screen, tamoxifen and doxorubicin were used as positive controls. Library compounds were measured for their ability to cause the activation of caspase 3/7 in the cell line, as reflected by an increase in luminescence signal, in a concentration-dependent manner. Data were normalized to the controls for basal activity (DMSO only) and 100% stimulation (100 uM tamoxifen). AC50 values were determined from concentration-response data modeled with the standard Hill equation.
qHTS protocol for caspase 3/7 assay in HepG2 cells
[Step] [Parameter] [Value] [Description]
1. Reagent; 5 uL; 1500 HepG2 cells/well
2. Time; 5 hr; 37 °C incubation
4. Controls; 23 nL; Tamoxifen 0.23 uM to 100 uM & Doxorubicin 7.0 pM to 100 uM
5. Time; 16 hr; 37 °C incubation
6. Reagent; 5 uL; Caspase-Glo 3/7 reagent
7. Time; 20 min; Room Temperature
8. Detection; Luminescence; Viewlux plate reader
Keywords: caspase 3/7, apoptosis, HepG2 cell line, luminescence, NTPHTS, NTPHTS_NCGC, NIEHS, EPA, DSSTox, MLSMR, MLSCN, NIH Roadmap, qHTS, NCGC

SMILES | outcome
COc1cc(/C=C/c2ccccc2)oc(=O)c1 | inactive
OCCNCCO | inactive
C=CCOC(=O)c1ccccc1C(=O)OCC=C | inactive
CC12CCC(CC1=O)C2(C)C (stereo not given) | inactive
Cc1c(N=C=O)cccc1N=C=O | inactive
CN(C)C=O | inactive
CCC(O)OC(O)CC (stereo not given) | inactive
O=C(O)c1ccccc1C(c1ccc(O)cc1)c1ccc(O)cc1 | inactive
C=CC(=C)CCC=C(C)C | inactive
c1ccccc1 | inactive
CCC(C)c1ccccc1O (stereo not given) | inactive
Cc1ccc([N+](=O)[O-])c(C)c1 | inactive
Cc1ccc([N+](=O)[O-])cc1N | inactive
COC(=O)CCCCC(=O)OC | inactive
c1ccc2scnc2c1 | inactive
C=C(C)C1CC=C(C)C(O)C1 (stereo not given) | inactive
Nc1ccc(S(=O)(=O)O)cc1 | inactive
O=S(=O)(O)c1ccccc1 | inactive
C=CCc1ccc(OC)c(OC)c1 | inactive
Clc1cc(Cl)c(Cl)cc1Cl | inactive

SMILES | outcome
O=C(O)c1ccc(O)cc1O | inactive
O=[N+]([O-])c1cccc(Cl)c1Cl | inactive
Cc1ccc(N)c([N+](=O)[O-])c1 | inactive
ClCCCl | inactive
C/C=C\c1ccc(OC)cc1 | inactive
O=C(O)c1ccccc1 | inactive
O=C(O)CC(C(=O)O)C(CC(=O)O)C(=O)O (stereo not given) | inactive
CCO | inactive
CC(=O)OC/C=C(\C)CCC=C(C)C | inactive
c1ccc2c(c1)c1cccc3ccc4cccc2c4c31 | inactive
C=Cc1ccccc1Cl | inactive
CCCCCCCCCCCCCC(=O)O | inactive
CC1=C2[C@H](/C=C(\C)C(=O)O)CC[C@@H](C)[C@H]2CC1 | inactive
COc1ccc(/C=C/c2cc(OC)cc(=O)o2)cc1 | inactive
NC1=NC(S)C2N=CN=C2N1 (stereo not given) | inactive
CC1(C)CC(N=C=O)CC(C)(CN=C=O)C1 (stereo not given) | inactive
C1OCOCO1 | inactive
COCC(=O)O | inactive
COC(=O)c1ccc(C)cc1 | inactive
O=C(/C=C/c1ccc(O)c(O)c1)O[C@@H](C(=O)O)[C@@H](OC(=O)/C=C/c1ccc(O)c(O)c1)C(=O)O | inactive
